According to PubChem BioAssay AID1259309 (ICCB-Longwood Screening Facility, Harvard Medical School, 2017):
“And” between values parts separate entries of the source, which are not always exact repeats. Equal values may be shown once. About 1,800 (0.55%) of roughly 330,000 compounds were called active. This excerpt belongs to a sample that is enriched for actives. Values without a mark were called inactive. Rule as the data show it: active = growth inhibition above about 68%; inactive = the rest.

Assay: growth inhibition of ugtP-null S. aureus, primary screen, RN4220 ugtP deletion, OD600 (AID 1259309);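 also: plate controls were untreated wells for no effect and antibiotic for full effect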
Conditions: 16 h, stronger effect = higher value

| SMILES | growth inhibition |
| --- | --- |
| CC(C)C(=O)NC(=S)Nc1ccccc1F | 14.2% |
| Cc1nnc(SCC(=O)Nn2cnnc2)s1 | -2.34% |
| CN1CCN(C(=O)COc2ccc(C(C)(C)C)cc2Br)CC1 | -4.55% |
| O=C(CC(O)(C(F)(F)F)C(F)(F)F)Nc1ccc(Cl)c(Cl)c1 | 100% (active) |
| OCCC1CC(O)C(O)[C@]2(OCCCc3ccccc32)O1 (stereo partly drawn) | 4.16% and 2.75% |
| O=C(Nc1ncc([N+](=O)[O-])s1)C1COc2ccccc2O1 (stereo not drawn) | 90.5% (active) |
| N#Cc1ccc(CSc2ncccn2)cc1 | 7.1% |
| CCC(=O)Nc1cccc(C2=NOC3(C2)CC(C(N)=O)N(C(=O)COc2ccc(Cl)cc2)C3)c1 (stereo not drawn) | 3.89% |
| CCOc1ccc(C=NNc2cc(N3CCOCC3)nc(C)n2)c(O)c1 | 1.85% |
| CCCn1c(=O)c(-c2ccccc2)c(O)c2ccccc21 | 10.2% |
| O=C(Nc1ccccc1)C1CC=CC2CCN(Cc3ccc(Cl)c(Cl)c3)C(=O)C21 (stereo not drawn) | 2.24% |
| CC(C)(C)OC(=O)C1=C(CO)CS[C@@H]2[C@H](NC(=O)Cc3ccccc3)C(=O)N12 | 101% (active) |
| C(=Nn1c2ccccc2c2ccccc21)c1ccccc1 | 11.7% |
| CCOc1ccc(N2C(=O)CC(S/C(N)=N/N=Cc3cccs3)C2=O)cc1 (stereo not drawn) | 4.39% |
| Cc1cc(C(=O)NNC(=S)Nc2ccccc2C)cs1 | -0.4% |
| CCOC1OC(C(=O)N2CCN(Cc3ccc4c(c3)OCO4)CC2)=CC(c2cn(C(C)=O)c3ccccc23)C1CCCO (stereo not drawn) | -12.6% and 8.11% |
| Brc1ccccc1C1Nc2cccc3cccc(c23)N1 | -4.74% |
| Nc1scc[n+]1Cc1cccc2cccnc12 | 3.29% |
| N#CC(=NNc1ccc(Cl)cc1)C(=N)N1CCCCC1 | -11.7% |
| CCc1ccc(C=Nn2c(C)cc(C)c(C#N)c2=O)cc1 | 11.9% |
| O=c1c2ccccc2nc(/C=C/c2ccc(F)cc2)n1-c1ccccc1O | 97.9% (active) |
| Cc1ccccc1NC(=S)NC(=O)Cc1ccc(Cl)cc1 | 67% |
| COc1ccc(C(CCN(Cc2ccc(OC)c(OC)c2)C(=O)CCl)c2ccccc2)cc1 (stereo not drawn) | 98% (active) |
| O=S(=O)(c1ccccc1)c1nc(-c2ccccc2)oc1NCCCN1CCOCC1 | 2.69% |
| O=C(NN=Cc1cccs1)c1cnccn1 | 1.82% |
| Cc1ccnc2nc(C(=O)Nc3nnc(-c4ccccc4)o3)nn12 | 12.9% |
| CSCc1cc(N2CCOCC2)nc(SCc2ccc(Cl)cc2Cl)n1 | 93.1% (active) |
| CC(=NNc1ccc(S(=O)(=O)N2CCCCC2)cn1)c1ccc(O)cc1 | -0.0996% |
